According to PubChem BioAssay (NCI):
About 83,000 compounds went through this panel and 20% of them were active in at least one assay; those are over-represented in the sample as a whole.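 In brief: 96-well plates, 48 h treatment, single concentration, percent growth endpoint.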 Values without a mark were called inactive. Active and inactive are the calls of the source. The calls were made as follows: active = growth percent below 10; inactive = the rest.

Key:
Assay in all cases: NCI-60 one-dose screen, 48 h (100 = growth as untreated, 0 = no growth, -100 = all killed)
Conditions in all cases: 10 µM unless noted
HCT-15 colon = test system: HCT-15 colon
HT29 colon = test system: HT29 colon
SNB-75 CNS = test system: SNB-75 CNS
SNB-19 CNS = test system: SNB-19 CNS
U251 CNS = test system: U251 CNS
PC-3 prostate = test system: PC-3 prostate
SK-MEL-5 melanoma = test system: SK-MEL-5 melanoma
UACC-62 melanoma = test system: UACC-62 melanoma
LOX IMVI melanoma = test system: LOX IMVI melanoma
SK-MEL-28 melanoma = test system: SK-MEL-28 melanoma
SK-MEL-2 melanoma = test system: SK-MEL-2 melanoma
EKVX NSCLC = test system: EKVX NSCLC
SN12C renal = test system: SN12C renal
UO-31 renal = test system: UO-31 renal
TK-10 renal = test system: TK-10 renal
ACHN renal = test system: ACHN renal
CAKI-1 renal = test system: CAKI-1 renal
A498 renal = test system: A498 renal
CCRF-CEM leukemia = test system: CCRF-CEM leukemia
MOLT-4 leukemia = test system: MOLT-4 leukemia

SMILES | growth (HCT-15 colon) | growth (HT29 colon) | growth (SNB-75 CNS) | growth (SNB-19 CNS) | growth (U251 CNS) | growth (PC-3 prostate) | growth (SK-MEL-5 melanoma) | growth (UACC-62 melanoma) | growth (LOX IMVI melanoma) | growth (SK-MEL-28 melanoma) | growth (SK-MEL-2 melanoma) | growth (EKVX NSCLC) | growth (SN12C renal) | growth (UO-31 renal) | growth (TK-10 renal) | growth (ACHN renal) | growth (CAKI-1 renal) | growth (A498 renal) | growth (CCRF-CEM leukemia) | growth (MOLT-4 leukemia)
CCCCCCCCN=C(NCCCCCCCC)SCc1cccc2ccccc12 | -78.1% (active) | -24.4% (active) | -88.4% (active) | -88.4% (active) | -98.7% (active) | -93.2% (active) | -95.3% (active) | -82.2% (active) | -96% (active) | -87.8% (active) | -89.8% (active) | -66.4% (active) | -88.1% (active) | -57.2% (active) | -94.8% (active) | -91.8% (active) | -84.9% (active) | -80.4% (active) | -2.17% (active) | -11% (active)
C#Cc1cccc(Nc2nc3cc([N+](=O)[O-])ccc3nc2Nc2ccc(O)cc2)c1 | 0.208% (active) | -80.7% (active) | 43.8% | 23.3% | 2.57% (active) | 2.88% (active) | 47.1% | -15.9% (active) | -87.5% (active) | 21.5% | -29.5% (active) | 23.1% | 24.9% | 14.6% | 3.86% (active) | 9.93% (active) | 36.4% | 49.4% | 6.32% (active) | 0.253% (active)
Clc1ccc(-c2nc(-c3cccs3)no2)cc1 | 106% | 96% | 88.6% | 105% | 84.6% | 84.4% | 87.9% | 88.1% | 94.7% | 112% | 103% | 85.4% | 100% | 71.3% | 74.6% | 101% | 99.5% | 108% | 91.9% | 96.3%
Cn1c(-c2ccccc2)cc(=O)n1-c1ccccc1 | 104% | 106% | 92.9% | 108% | 109% | 100% | 104% | 103% | 101% | 113% | 121% | 93.7% | 107% | 101% | 116% | 109% | 95.6% | 89.1% | 91.1% | 99.6%
COc1cnc2c(c1)C(=O)c1c-2n(CCCN2CCCC2)c(=O)c2cc(Cl)ccc12 | 39.4% | -72.8% (active) | 19.2% | 28.7% | 20.1% | 20.4% | 14.7% | 21.1% | 12.5% | 85.1% | 65.2% | 46.6% | 27.5% | 15.9% | 39.4% | 7.7% (active) | 42.4% | -9.2% (active) | -38.1% (active) | -24.4% (active)
COC(=O)OC1C(O[C@H]2C[C@H]3[C@@H]4CC=C5C[C@@H](O)CC[C@]5(C)[C@H]4CC[C@]3(C)[C@H]2[C@H](C)C(=O)CCC(C)C)OCC(O)C1OC1OCC(O)C(O)C1OC(=O)c1ccc(OC)cc1 (some centres undefined) | -40.9% (active) | 4.87% (active) | 0.635% (active) | 8.46% (active) | -18.5% (active) | -18.8% (active) | -71.5% (active) | -29% (active) | -38.7% (active) | -55.3% (active) | -46.1% (active) | 14.3% | 43.4% | -40.4% (active) | 0.902% (active) | 31.6% | -16.6% (active) | -74% (active) | -25.9% (active) | -36.5% (active)
Cc1[nH]c2ccccc2c1C1=CC(=O)C=CC1=O | 74.6% | 105% | 82.8% | 93% | 72.4% | 79.3% | 85.6% | 75.9% | 79.1% | 104% | 93.7% | 107% | 90.8% | 59.5% | 92.2% | 58.7% | 96.8% | 121% | 28.4% | 
CC(=O)OC[C@H]1O[C@@H](n2c(=O)cc(N)[nH]c2=O)C(OC(C)=O)[C@@H]1OC(C)=O (some centres undefined) | 99.7% | 106% | 75.9% | 98.7% | 97.7% | 95.3% | 99.5% | 94.6% | 99.9% | 110% | 105% | 104% | 103% | 78.6% | 97.8% | 101% | 88.8% | 98.1% | 111% | 108%
CC(NC(=O)c1ccccc1)C(=O)Nc1ccccc1 (centres undefined) | 115% | 103% | 88.3% | 107% | 101% | 92.8% | 104% | 104% | 99.6% | 115% | 104% | 105% | 109% | 94.9% | 103% | 103% | 107% | 103% | 90.4% | 101%
CCCCCCCCCCCCNC(=O)N[C@H](C(=O)N[C@H]1/C=C/CCNC(=O)/C=C/[C@H](C)NC1=O)C(C)C | 27.9% | 11.8% | -94.9% (active) | -25.8% (active) | -95.3% (active) | -24% (active) | -100% (active) | -88.8% (active) | -89.2% (active) | -70.2% (active) | 8.32% (active) | 25% | -42.4% (active) | 36.7% | 8.32% (active) | 16.6% | 35.8% | -55.3% (active) | -5.12% (active) | -29% (active)
C#CCO[C@H]1CC[C@H](OCC#C)[C@@H]2[C@H]1[C@H]1C[C@@H]3[C@@]4(C)CCC[C@@](C)(C(=O)OC)[C@@H]4CC[C@@]23C=C1C(C)C | 91.8% | 53.6% | 94.7% | 96.1% | 46.8% | 44.8% | 87.6% | 74.6% | -64.5% (active) | 102% | 85% | 74.4% | 86.3% | 50.5% | 93.7% | 92.6% | 59.3% | 108% | -52.9% (active) | 56.2%
Oc1ccccc1-c1nnc(COc2ccc(Cl)cc2Cl)o1 | 27.4% | 60.3% | 86.6% | 53.5% | 41.5% | 47.8% | 32.3% | 25.1% | 25.5% | 68.9% | 37.9% | 31.1% | 52.6% | 30.2% | 63.7% | 43.5% | 41.5% | 89.9% | 15.5% | 19.5%
CCCCOc1nc2ccccc2cc1/C=C/c1cc(/C=C/c2cc3ccccc3nc2OCCCC)n(-c2ccccc2)n1 | 116% | 93.5% | 82.5% | 97.3% | 99% | 93.1% | 101% | 81.3% | 95.9% | 114% | 101% | 105% | 95.3% | 75.2% | 119% | 103% | 88.3% | 95.9% | 101% | 99%
COc1cc(C2CC(c3ccccc3)=NN2C=O)ccc1Oc1ccnc2cc(Cl)ccc12 (centres undefined) | 59.3% | 75.9% | 69.9% | 71.2% | 88.6% | 31.4% | 1.25% (active) | 54.3% | 56.6% | 75.9% | 82.4% | 33.5% | 65.4% | 47.2% | 91.1% | 68.9% | 49.6% | 76.4% | 45.7% | 12.8%
